In paper PMC8384837, “Expanding the binding specificity for RNA recognition by a PUF domain” one finds binding signal data, which are given here for eleven sequences.

Holding throughout (assay): yeast three-hybrid, YBZ-1, SC-Leu-His + 0.5 mM 3-AT, 4 days
Conditions in all cases: tags: N-Gal4 AD-HA kept; label: inside an RPR1-promoter hybrid RNA with tandem MS2 sites; ssRNA

One assay deals with PUM1 PUF domain R4-QHR (Homo sapiens, UniProt Q14671 828-1176, N971Q;Q975R). Put shortly: (§1)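 Each repeat of the Pumilio-1 PUF domain was randomized at its three base-contacting residues, and these libraries were co-expressed from a centromeric plasmid with matching RNA elements in strain YBZ-1. After four days on SC-Leu (input) or SC-Leu-His + 0.5 mM 3-AT (selection), the repeat regions were PCR-amplified and Illumina-sequenced. The interaction score compares variant frequency between input and selection as a log change, computed in log2 with a pseudocount of 1 for absent variants.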

The target of the next assay is PUM1 PUF domain R4-MNV (Homo sapiens, UniProt Q14671 828-1176, N971M;H972N;Q975V). Put shortly: as §1
The target of another assay is PUM1 PUF domain R4-RMG (Homo sapiens, UniProt Q14671 828-1176, N971R;H972M;Q975G). Summed up: as §1
A further assay addresses PUM1 PUF domain R8-TWR (Homo sapiens, UniProt Q14671 828-1176, N1122T;Y1123W;Q1126R). Summed up:
as §1

The target of another assay is PUM1 PUF domain R5-DYG (Homo sapiens, UniProt Q14671 828-1176, C1007D;R1008Y;Q1011G). Summed up: as §1
Another assay has as its target PUM1 PUF domain R3-VRC (Homo sapiens, UniProt Q14671 828-1176, C935V;Q939C). Put shortly:
as §1

In the next assay the target is T1, PUM1 PUF domain R6-KFG (Homo sapiens, UniProt Q14671 828-1176, N1043K;Y1044F;Q1047G).
T1 sequence: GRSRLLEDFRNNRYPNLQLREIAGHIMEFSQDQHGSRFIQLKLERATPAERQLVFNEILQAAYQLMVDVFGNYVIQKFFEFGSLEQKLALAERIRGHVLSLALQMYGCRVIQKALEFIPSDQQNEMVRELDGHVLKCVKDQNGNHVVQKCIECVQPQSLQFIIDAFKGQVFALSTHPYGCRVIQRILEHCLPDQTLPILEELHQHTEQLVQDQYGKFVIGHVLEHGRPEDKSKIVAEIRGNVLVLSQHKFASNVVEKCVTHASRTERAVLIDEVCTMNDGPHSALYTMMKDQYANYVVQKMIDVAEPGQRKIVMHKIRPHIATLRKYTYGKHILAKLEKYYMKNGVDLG
Summed up: as §1

The target of the next assay is PUM1 PUF domain R3-IRC (Homo sapiens, UniProt Q14671 828-1176, C935I;Q939C). Summed up:
as §1

A further assay addresses PUM1 PUF domain R4-YFG (Homo sapiens, UniProt Q14671 828-1176, N971Y;H972F;Q975G). Summed up: as §1
The next assay concerns the target PUM1 PUF domain R5-SDE (Homo sapiens, UniProt Q14671 828-1176, C1007S;R1008D;Q1011E). Summed up:
as §1

The target in another assay is PUM1 PUF domain R5-PYF (Homo sapiens, UniProt Q14671 828-1176, C1007P;R1008Y;Q1011F). Summed up: as §1
A further assay deals with PUM1 PUF domain R5-RKE (Homo sapiens, UniProt Q14671 828-1176, C1007R;R1008K;Q1011E). Summed up:
as §1

Another assay has as its target PUM1 PUF domain R8-PWK (Homo sapiens, UniProt Q14671 828-1176, N1122P;Y1123W;Q1126K). Put shortly: as §1
The next assay addresses PUM1 PUF domain R3-MRI (Homo sapiens, UniProt Q14671 828-1176, C935M;Q939I). Put shortly: as §1
The next assay concerns the target PUM1 PUF domain R1-NWR (Homo sapiens, UniProt Q14671 828-1176, S863N;R864W;Q867R). Put shortly: as §1

With “GGCUAGAACUAGUGGAUCCCCCGGCGCCCGGCGGCUCGAGCCCGGGUAAGUGUACAUAGUCUGCAUGCCGCCGGGCGCCAUGCCUGCAGGUCGACUCUAGAAAACAUG”, the values for the binding signal in the assay with PUM1 PUF domain R4-QHR and with PUM1 PUF domain R4-MNV were 2.26 log2 enrichment (interaction score) and 0.87 log2 enrichment (interaction score), respectively.
As for “GGCUAGAACUAGUGGAUCCCCCGGCGCCCGGCGGCUCGAGCCCGGGUAAGUGUAAAUAGUCUGCAUGCCGCCGGGCGCCAUGCCUGCAGGUCGACUCUAGAAAACAUG”, the binding signal with PUM1 PUF domain R4-RMG is 2.77 log2 enrichment (interaction score); in the assay with PUM1 PUF domain R8-TWR, 4.94 log2 enrichment (interaction score); with PUM1 PUF domain R5-DYG, 3.86 log2 enrichment (interaction score); in the assay with PUM1 PUF domain R3-VRC, 3.72 log2 enrichment (interaction score); with PUM1 PUF domain R6-KFG it was 3.39 log2 enrichment (interaction score); with PUM1 PUF domain R3-IRC, 2.81 log2 enrichment (interaction score). Also, in the assay with PUM1 PUF domain R4-YFG, the binding signal was 2.07 log2 enrichment (interaction score).
On to “GGCUAGAACUAGUGGAUCCCCCGGCGCCCGGCGGCUCGAGCCCGGGUAAGUGUGAAUAGUCUGCAUGCCGCCGGGCGCCAUGCCUGCAGGUCGACUCUAGAAAACAUG”, for which, in the assay with PUM1 PUF domain R5-SDE, the binding signal is 2.31 log2 enrichment (interaction score).
In the case of “GGCUAGAACUAGUGGAUCCCCCGGCGCCCGGCGGCUCGAGCCCGGGUAAGUGUUAAUAGUCUGCAUGCCGCCGGGCGCCAUGCCUGCAGGUCGACUCUAGAAAACAUG”, the values for the binding signal in the assay with PUM1 PUF domain R5-PYF and with PUM1 PUF domain R5-RKE were 2.41 log2 enrichment (interaction score) and 3.74 log2 enrichment (interaction score), respectively.
Regarding “GGCUAGAACUAGUGGAUCCCCCGGCGCCCGGCGGCUCGAGCCCGGGUAAGCGUAAAUAGUCUGCAUGCCGCCGGGCGCCAUGCCUGCAGGUCGACUCUAGAAAACAUG”, the binding signal in the assay with PUM1 PUF domain R8-TWR is 5.17 log2 enrichment (interaction score); with PUM1 PUF domain R8-PWK, 5.71 log2 enrichment (interaction score).
Regarding “GGCUAGAACUAGUGGAUCCCCCGGCGCCCGGCGGCUCGAGCCCGGGUAAGUGUCAAUAGUCUGCAUGCCGCCGGGCGCCAUGCCUGCAGGUCGACUCUAGAAAACAUG”, the binding signal was 3.39 log2 enrichment (interaction score) with PUM1 PUF domain R5-RKE and 3.79 log2 enrichment (interaction score) with PUM1 PUF domain R5-DYG.
For “GGCUAGAACUAGUGGAUCCCCCGGCGCCCGGCGGCUCGAGCCCGGGUAAGUGUAAGUAGUCUGCAUGCCGCCGGGCGCCAUGCCUGCAGGUCGACUCUAGAAAACAUG”, the binding signal with PUM1 PUF domain R3-MRI was 5.12 log2 enrichment (interaction score); with PUM1 PUF domain R3-VRC, 0.33 log2 enrichment (interaction score).
As for “GGCUAGAACUAGUGGAUCCCCCGGCGCCCGGCGGCUCGAGCCCGGGUAAGUGUAAUUAGUCUGCAUGCCGCCGGGCGCCAUGCCUGCAGGUCGACUCUAGAAAACAUG”, the binding signal in the assay with PUM1 PUF domain R3-MRI is 1.25 log2 enrichment (interaction score).
Consider “GGCUAGAACUAGUGGAUCCCCCGGCGCCCGGCGGCUCGAGCCCGGGUAAGUGUAUAUAGUCUGCAUGCCGCCGGGCGCCAUGCCUGCAGGUCGACUCUAGAAAACAUG”, for which the binding signal with PUM1 PUF domain R4-MNV is 3.98 log2 enrichment (interaction score); in the assay with PUM1 PUF domain R4-YFG, 3.63 log2 enrichment (interaction score).
For “GGCUAGAACUAGUGGAUCCCCCGGCGCCCGGCGGCUCGAGCCCGGGUAAGUGUAAAUCGUCUGCAUGCCGCCGGGCGCCAUGCCUGCAGGUCGACUCUAGAAAACAUG”, the binding signal in the assay with PUM1 PUF domain R1-NWR was 6.94 log2 enrichment (interaction score).
Turning to “GGCUAGAACUAGUGGAUCCCCCGGCGCCCGGCGGCUCGAGCCCGGGUAAGUGUAAAUUGUCUGCAUGCCGCCGGGCGCCAUGCCUGCAGGUCGACUCUAGAAAACAUG”, in the assay with PUM1 PUF domain R1-NWR, the binding signal is 4.99 log2 enrichment (interaction score).
